# Screening results deposited in PubChem by National Center for Advancing Translational Sciences (NCATS).
# The list is not random: actives were taken first. Their share in the collection is about 4.2%.
# Sfp PPTase inh = inhibitors of Bacillus subtilis Sfp phosphopantetheinyl transferase. 3.5% of 310,000 active. Q9F4F7. Biochemical Sfp PPTase activity, qHTS. Potency, µM, inactives show largest response in the series, negative = inhibition, hits mostly inhibitors;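 note: the enzyme is Sfp with the accession as filed and its product quenches rhodamine fluorescence; 0% = enzyme reaction without inhibitor and -100% = no enzyme wells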
#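 Fluorescence-quenching assay: 15 nM Sfp-PPTase preincubated 15 min at room temperature with compound, then 5 uM rhodamine-CoA and 12.5 uM BHQ-2-labelled YbbR peptide added. Fluorescence (ex 525/em 598 nm) read at start and after 30 min; difference gives rate.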
# VDR inhibitor = inhibitors of human vitamin D receptor; Potency, µM, inactives show max response, negative = inhibition, actives largely listed as inhibitors; 0.93% of 400,000 active; P11473; VDR-SRC2-3 peptide fluorescence polarization, 2 h
#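 VDR–SRC2-3 interaction, FP format. Cmpds 23 nl via pintool, brief spin, 2 h ambient incubation.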
# 12-LOX inh = inhibitors of human 12S-lipoxygenase ALOX12; P18054; purified 12hLO, xylenol orange hydroperoxide absorbance; Potency, µM (titrated, usually from 108 µM), without a hit: at the highest dose activity change, negative = inhibition, actives largely listed as inhibitors; 1.1% of 580,000 active
# Target sequence (P18054 whole entry, looked up): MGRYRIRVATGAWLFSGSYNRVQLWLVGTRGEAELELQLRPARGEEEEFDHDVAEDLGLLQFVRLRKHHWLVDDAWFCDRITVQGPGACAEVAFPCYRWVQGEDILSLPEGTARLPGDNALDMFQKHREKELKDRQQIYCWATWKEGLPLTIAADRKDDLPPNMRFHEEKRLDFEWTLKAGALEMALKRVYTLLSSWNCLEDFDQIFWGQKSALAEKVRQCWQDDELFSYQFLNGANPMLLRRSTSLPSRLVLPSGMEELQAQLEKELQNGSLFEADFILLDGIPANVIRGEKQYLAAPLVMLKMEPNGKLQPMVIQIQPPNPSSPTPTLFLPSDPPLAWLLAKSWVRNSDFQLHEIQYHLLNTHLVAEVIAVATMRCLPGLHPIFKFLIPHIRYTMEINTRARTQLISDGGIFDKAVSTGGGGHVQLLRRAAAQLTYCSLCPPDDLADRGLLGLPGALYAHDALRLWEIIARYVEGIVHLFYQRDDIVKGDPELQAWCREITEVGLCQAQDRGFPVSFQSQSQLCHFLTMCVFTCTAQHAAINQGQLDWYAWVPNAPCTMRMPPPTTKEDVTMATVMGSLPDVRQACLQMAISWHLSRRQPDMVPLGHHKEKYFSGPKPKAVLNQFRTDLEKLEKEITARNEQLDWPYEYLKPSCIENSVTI
#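 Hydroperoxide product was detected by ferrous iron/xylenol orange as the 573 to 405 nm absorbance ratio. Arachidonic acid at 40 uM (final) was turned over for 30 min at room temperature by 150 nM human 12hLO, pH 7.0 Hepes buffer, after 15 min compound preincubation.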
# PLK1 PBD inh = PLK1 (human) polo-box domain binding inhibition; P53350; Plk1 PBD binding of FITC phosphopeptide, fluorescence polarization; Potency, µM, for inactives: max response, negative = inhibition, most hits filed as inhibitors; 2.8% of 360,000 active; AID 720504; note: series mostly up to about 57 µM; nearly all actives have a fitted effect of over 65% in size
# Starred values were filed as active, the others as inactive; ? = inconclusive; . = no result shown; [ ] = dose if it differs, or a comment. Calls come from the whole dose curve; as a rule, active = well fitted curve in the direction sought with a large enough effect; inconclusive = small, poorly fitted or top-dose-only effect, or another doubt; inactive = no such curve, though single readings can be large; an effect the other way counts as inactive or inconclusive. Unless noted, % is set by controls: 0 for no effect and ±100 for the full control effect; potency is the fitted concentration of half-maximal effect.
SMILES,Sfp PPTase inh,VDR inhibitor,12-LOX inh,PLK1 PBD inh
CC(C)CCC(CCNCc1ccco1)c1ccco1 (stereo not given),.,.,0.45µM*,.
Cc1ccc(NC2=C(Cl)C(=O)OC2OC(=O)c2ccc(C)cc2)cc1 (stereo not given),-30%,8%,7.9µM*,-1%
N#Cc1ccc(NC(=O)COCC(=O)NNC(=O)c2ccncc2)cc1,.,.,-22%,.
CCN(CC)C(=O)Cn1cc(C(=O)N2CCN(c3nc4ccccc4s3)CC2)nn1,.,.,48%,.
CCCCc1ccc(/C=C2\C(=O)c3ccccc3C(O)=C2C(=O)OCC)cc1,3.2µM*,.,.,.
COC(=O)c1ccccc1NC(=O)c1nc2nc(C)cc(C)n2n1,7%,7%,-26%,-21%
CCOc1ccc2nc3c(cc2c1)CN(CCCO)C(=NCCOC)S3,-26%,-20%,?,11µM*
Cc1ccccc1NC(=O)N1CCCN(c2ccc(C#N)cn2)CC1,17%,-7%,-21%,-4%
Oc1ccccc1-c1nnc(COc2ccc(Cl)cc2Cl)o1,-5%,79µM*,?,27µM*
COc1ccccc1NS(=O)(=O)c1ccc(C(N)=O)cc1,0%,-5%,10%,24µM*
CCOC(=O)C(NC(=O)c1ccccc1)c1ccccc1 (stereo not given),.,.,-34%,.
O=C(COC(=O)c1ccc(O)cc1O)Nc1ccc(Cl)cn1,15%,13%,?,-2%
Cc1ccc(NC(=O)CSc2ccc(C(N)=O)cc2[N+](=O)[O-])cc1C,12%,22µM*,-3%,3µM*
O=C(COC(=O)CSc1cccc2cccc(Cl)c12)Nc1ncc(C(F)(F)F)cc1Cl,?,-11%,28µM*,-17%
CC(C)CCOP(=O)(c1ccc(N(C)C)cc1)C(O)c1ccccn1 (stereo not given),-2%,-8%,-11%,-15%
CC(=O)Nc1ccc(Nc2nc(-c3sc(NC(C)=O)nc3C)cs2)cc1,?,32µM*,?,24µM*
CCN(CC)C(=O)/C(=C\c1ccc(Br)cc1)NC(=O)c1ccccc1OC,9%,-11%,6%,0%
Cc1ccc(NC(=O)N2CCC3(CC2)OCCO3)cc1C,.,.,34%,.
NC1=NC(=O)C2(COC(c3cccnc3)OC2)S1 (stereo not given),22%,?,3%,34µM*
Cn1c(=O)cc(SCC(=O)NCCC2=CCCCC2)c2ccc(Cl)cc21,9%,-14%,8%,-10%
CN1CCN(CC#CCC(O)(c2ccccc2)c2ccccc2)CC1,6%,-7%,-12%,-16%
CC(=O)Nc1cccc(CCc2nc3ccccc3[nH]2)c1,4%,71µM*,5%,?
CCOC(=O)CSC(=S)NC(=O)c1ccc(OC)cc1,-12%,?,?,3µM*
CNC1(c2nnnn2-c2ccccc2C)CCOC(C)(C)C1 (stereo not given),-3%,22µM*,18%,15µM*
O=C(c1cc(-c2ccc(O)cc2)on1)N1CCN(c2ccccc2)CC1,-2%,0%,6%,34µM*
SMILES,Sfp PPTase inh,VDR inhibitor,12-LOX inh,PLK1 PBD inh
CCOC(=O)CSC1=C(C#N)C(=O)NC(c2ccc(OC)cc2)S1 (stereo not given),45µM*,?,?,12µM*
Cc1ccc(C(=O)O)cc1-c1ccc(/C=C2/NC(=O)N(c3ccccc3)C2=O)o1,22µM*,-1%,?,?
O=C(O)Cn1ccc2cc(OCC3CCN(C(=O)COc4ccccc4)CC3)cnc21,.,.,9%[176 µM],.
CC(=O)c1cccc(NC(=O)COc2ccccc2)c1,22%,34%,-5%,-5%
COc1ccc(-n2c(-c3ccc(Cl)cc3Cl)n[nH]c2=S)c(OC)c1,16%,?,?,24µM*
Cc1cc(C)c2c(CC(=O)O)c(C)[nH]c2c1,-8%,-2%,50µM*,-27%
COC(=O)c1ccccc1NC(=O)NCc1ccncc1,1%,-2%,-4%,21µM*
O=c1c(C(c2ccc(Br)cc2)c2c(O)nc3n(c2=O)CCS3)c(O)nc2n1CCS2,17%,?,?,15µM*
Cc1nc(Nc2cc(F)ccc2C)c2nnn(Cc3ccccc3)c2n1,-51%,?,0%,24µM*
CCc1ccc(CN2CCC(n3nccc3NC(=O)c3ccccc3Cl)CC2)cc1,10%,-23%,-15%,2%
COc1ccc(C)cc1NC(=O)CSc1nc(=O)[nH]c2c1CCCC2,.,-2%,-23%,.
O=C(c1cccc(F)c1)N1CCC2(CC1)NC(=O)N(c1ccccc1Cl)N2,.,.,1.3µM*,.
CCOC(=O)C1(CCCc2ccccc2)CCN(C(=O)COC)CC1,14%,0%,0%,1%
CCC(=O)Nc1nc(C)c(-c2csc(Nc3cccc(C(=O)O)c3)n2)s1,20µM*,0%,-22%,?
CCN1CCCC1CNC(=O)c1cc(S(N)(=O)=O)ccc1OC (stereo not given),25%,0%,-2%,2%
CC(C)c1ccc(/C=N/Nc2ccc(C(=O)O)cc2)cc1,1%,-1%,-17%,?
O=C(O)c1ccc(NC2=C(Cl)C(=O)c3ccccc3C2=O)cc1,22µM*,?,-21%,5.3µM*
Cc1nc(NC(=S)NC(=O)c2ccco2)sc1C(=O)N(C)C,22µM*,10%,-29%,-12%
CCCn1c(SCC(=O)N2c3ccc(F)cc3CCC2C)nnc1-c1ccccn1 (stereo not given),-7%,?,0%,30µM*
COc1ccc(C(=O)COC(=O)COc2cccc3c2OC(C)(C)C3)c(OC)c1,.,15%,-16%,1%
O=C(O)/C=C/c1ccc(OCc2cccc(F)c2)cc1,1%,?,0%,30µM*
O=C(c1ccc2c(c1)N(Cc1cccc(F)c1)C(=O)c1ccccc1S2)N1CCC2(CC1)OCCO2,.,-2%,?,.
CC(=O)C(/C=N/c1cc(-c2ccc(C)cc2)nn1-c1ccccc1)=C(\C)O,-26%,-15%,1%,-8%
O=C(Nc1cc(-c2nc3cc(Cl)ccc3o2)ccc1Cl)c1cccs1,.,10%,-12%,.
Cc1cccc([C@@H]2CN(C)CCc3c2cc(O)c(O)c3Cl)c1,79µM*,.,?,.
